# Source: the supplement of paper PMC10849652
# About 8,800 targets were measured; listed, in parts, are those with a hit and a random draw of the rest. About 0.5% of all pairs of compound and target were hits. A number with no mark means an inactive call.
# Key:
# Test in all cases: log2 fold change, soluble protein after heating vs DMSO (PISA); higher = thermal stabilisation; K562 lysate, 10 uM; active = over 0.2 and 3.5 SD of the protein, either way, in both replicates (recomputed)
# [1] = compound: C#Cc1cccc(Nc2ncnc3cc(OCCOC)c(OCCOC)cc23)c1 [erlotinib]
# Summary of the method: (§1)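 K562 pellets were dounce-homogenised in PBS pH 7.4 with 1 mM MgCl2, and the crude extract at 1 mg/mL protein was treated with 10 μM compound for 30 min. Aliquots were heated for 3 min across 48°C-58°C, pooled, and brought to 0.5% NP-40 at 4°C; soluble protein was the supernatant after 21,000xg for 90 min. Soluble protein was quantified by TMTpro 16plex LC-MS/MS with channel sums equalised, and reported as log2 fold change in thermal stability against DMSO controls, with values from duplicates.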
# [2] = compound: C/C(=N\NC(=O)C1=CC(=CC=C1)S(=O)(=O)N2CCOCC2)/C3=C(C=CC(=C3)Cl)O
# Summary of the method: as §1
# [3] = compound: C1=CC(=CC=C1C2=NC3=C(N2)C=C(C=C3)C(=O)N)OC4=CC=C(C=C4)Cl
# Summary of the method: as §1
# [4] = compound: C1=CC2=C(C=CC(=C2)/C=C\3/C(=O)NC(=NCC4=CC=CS4)S3)N=C1
# Summary of the method: as §1
# [5] = compound: C1=CC2=NC=CN=C2C=C1/C=C/3\C(=O)NC(=O)S3
# Summary of the method: as §1
# [6] = compound: C1=CC=C(C=C1)C2=NC(=C(N2)C3=CC=NC=C3)C4=CC(=C(C=C4)Cl)O
# Summary of the method: as §1
# [7] = compound: C1=CC=C2C(=C1)C3=NNC4=CC=CC(=C43)C2=O
# Summary of the method: as §1
# [8] = compound: C1CCN(C1)C(=O)NC2=CC=CC(=C2)NC3=NC=C(C(=N3)NCCC4=CN=CN4)Br
# Summary of the method: as §1
# [9] = compound: C1CN(CCC1(CC2=CC=C(C=C2)Cl)N)C3=NC=NC4=C3C=CN4
# Summary of the method: as §1
# [10] = compound: C1COCCN1CCN2C3=CC=CC=C3N=C2NC(=O)C4=CC(=CC=C4)[N+](=O)[O-] [IRAK-1-4 Inhibitor I]
# Summary of the method: as §1
# [11] = compound: C=CC(=O)N1CCC[C@@H](n2nc(-c3ccc(Oc4ccccc4)cc3)c3c(N)ncnc32)C1 [ibrutinib]
# Summary of the method: as §1
# [12] = compound: CC(=O)c1cnc2ccc(-c3cc(Cl)c(O)c(Cl)c3)nc2c1N[C@H]1CC[C@H](CN(C)C)CC1
# Summary of the method: as §1
# [13] = compound: CC(C)(C)Cn1c(N)nc2ccc(-c3[nH]c(C(C)(C)C)nc3-c3ccc(F)cc3)nc21 [ralimetinib]
# Summary of the method: as §1
# [14] = compound: CC(C)(O)CC(=O)NCCn1ccc2ncnc(Nc3ccc(Oc4cccc(C(F)(F)F)c4)c(Cl)c3)c21
# Summary of the method: as §1
# [15] = compound: CC(C)C1=C2N=C(C=C(N2N=C1)NCC3=CC=CC=C3)NCCCCCCN
# Summary of the method: as §1
# [16] = compound: CC1=C(C(CC(=O)N1)C2=CC=C(C=C2)C(F)(F)F)C(=O)NC3=C(C=C4C(=C3)C=NN4)F
# Summary of the method: as §1
# [17] = compound: CC1=C(C2=C(C=C1)C(=O)C3=CC=CC=C3N2CCCN)C
# Summary of the method: as §1
# [18] = compound: CC1=C(C=C(C=C1)NC(=O)C2=CC(=CC=C2)C(C)(C)C#N)NC3=CC4=C(C=C3)N=CN(C4=O)C
# Summary of the method: as §1
# [19] = compound: CC1=C(C=C(C=C1)NC(=O)C2=CC(=CC=C2)N(C)C)NC(=O)C3=CC=C(C=C3)O
# Summary of the method: as §1
# [20] = compound: CC1=CC=C(C=C1)SC2=C3C=C(SC3=CN=C2)C(=O)N
# Summary of the method: as §1
# Chain of UniProt Q1KMD3 (Q1KMD3 whole entry, looked up): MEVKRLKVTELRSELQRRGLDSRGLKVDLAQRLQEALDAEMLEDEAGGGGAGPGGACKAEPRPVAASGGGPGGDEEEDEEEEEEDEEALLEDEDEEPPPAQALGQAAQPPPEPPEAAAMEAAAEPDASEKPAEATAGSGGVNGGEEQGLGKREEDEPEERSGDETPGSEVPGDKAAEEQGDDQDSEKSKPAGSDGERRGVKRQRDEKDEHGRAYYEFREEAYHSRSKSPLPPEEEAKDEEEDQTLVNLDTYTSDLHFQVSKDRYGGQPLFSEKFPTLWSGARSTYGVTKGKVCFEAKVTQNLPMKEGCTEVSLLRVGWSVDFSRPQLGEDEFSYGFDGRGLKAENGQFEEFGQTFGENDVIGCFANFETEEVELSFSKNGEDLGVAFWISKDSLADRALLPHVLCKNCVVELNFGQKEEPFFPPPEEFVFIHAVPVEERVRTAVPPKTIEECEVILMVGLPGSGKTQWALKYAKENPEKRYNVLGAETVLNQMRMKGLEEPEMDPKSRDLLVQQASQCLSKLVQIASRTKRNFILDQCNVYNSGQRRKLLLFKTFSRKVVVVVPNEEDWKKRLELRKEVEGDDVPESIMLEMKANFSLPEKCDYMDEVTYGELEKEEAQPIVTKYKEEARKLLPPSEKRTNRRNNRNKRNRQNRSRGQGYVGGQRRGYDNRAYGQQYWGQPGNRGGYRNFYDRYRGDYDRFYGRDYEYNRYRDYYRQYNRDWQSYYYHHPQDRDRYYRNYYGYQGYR
# Chain of UniProt P11142 (P11142 whole entry, looked up): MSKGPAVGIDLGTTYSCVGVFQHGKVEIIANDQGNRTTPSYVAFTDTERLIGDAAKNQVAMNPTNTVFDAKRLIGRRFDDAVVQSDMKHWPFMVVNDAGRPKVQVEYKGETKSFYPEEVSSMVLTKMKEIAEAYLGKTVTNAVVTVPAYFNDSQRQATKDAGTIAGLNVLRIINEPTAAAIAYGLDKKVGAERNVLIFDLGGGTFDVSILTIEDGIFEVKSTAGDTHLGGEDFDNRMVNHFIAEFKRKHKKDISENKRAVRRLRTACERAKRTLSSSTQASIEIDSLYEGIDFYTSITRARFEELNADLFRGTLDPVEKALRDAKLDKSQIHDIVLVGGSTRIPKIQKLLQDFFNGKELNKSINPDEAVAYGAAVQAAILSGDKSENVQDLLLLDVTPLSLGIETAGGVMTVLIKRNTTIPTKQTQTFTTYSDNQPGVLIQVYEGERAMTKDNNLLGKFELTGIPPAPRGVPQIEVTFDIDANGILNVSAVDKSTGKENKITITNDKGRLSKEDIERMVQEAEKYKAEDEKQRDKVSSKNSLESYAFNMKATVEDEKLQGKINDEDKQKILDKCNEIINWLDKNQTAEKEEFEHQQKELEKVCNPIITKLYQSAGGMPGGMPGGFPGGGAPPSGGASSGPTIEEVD
# Chain of UniProt Q14145 (Q14145 whole entry, looked up): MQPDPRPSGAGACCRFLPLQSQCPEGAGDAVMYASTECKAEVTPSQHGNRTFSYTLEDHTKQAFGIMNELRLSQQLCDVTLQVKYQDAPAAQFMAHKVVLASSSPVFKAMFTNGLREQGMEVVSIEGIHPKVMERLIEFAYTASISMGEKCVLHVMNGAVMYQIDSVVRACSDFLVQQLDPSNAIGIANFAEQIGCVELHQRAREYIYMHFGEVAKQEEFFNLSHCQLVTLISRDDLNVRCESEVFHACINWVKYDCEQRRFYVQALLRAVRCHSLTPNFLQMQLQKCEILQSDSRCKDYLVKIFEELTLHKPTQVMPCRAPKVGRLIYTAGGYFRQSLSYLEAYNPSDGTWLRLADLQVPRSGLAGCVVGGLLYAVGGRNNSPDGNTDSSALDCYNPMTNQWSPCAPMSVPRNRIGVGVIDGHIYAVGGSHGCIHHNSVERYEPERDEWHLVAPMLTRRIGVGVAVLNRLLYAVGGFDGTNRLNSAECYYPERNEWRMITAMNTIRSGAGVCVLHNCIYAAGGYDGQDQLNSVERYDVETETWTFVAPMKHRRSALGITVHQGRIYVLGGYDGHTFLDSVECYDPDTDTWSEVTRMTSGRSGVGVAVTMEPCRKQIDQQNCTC
# Chain of UniProt P62873 (P62873 whole entry, looked up): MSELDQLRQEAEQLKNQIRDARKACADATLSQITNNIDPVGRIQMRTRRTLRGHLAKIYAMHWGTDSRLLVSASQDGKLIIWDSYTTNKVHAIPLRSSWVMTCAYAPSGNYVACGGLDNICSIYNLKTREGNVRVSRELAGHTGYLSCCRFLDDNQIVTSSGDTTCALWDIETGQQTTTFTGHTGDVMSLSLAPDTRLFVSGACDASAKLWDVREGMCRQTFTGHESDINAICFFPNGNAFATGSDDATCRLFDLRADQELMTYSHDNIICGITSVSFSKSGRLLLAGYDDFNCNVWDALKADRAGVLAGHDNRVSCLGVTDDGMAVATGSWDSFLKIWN
# Chain of UniProt Q9H6D7 (Q9H6D7 whole entry, looked up): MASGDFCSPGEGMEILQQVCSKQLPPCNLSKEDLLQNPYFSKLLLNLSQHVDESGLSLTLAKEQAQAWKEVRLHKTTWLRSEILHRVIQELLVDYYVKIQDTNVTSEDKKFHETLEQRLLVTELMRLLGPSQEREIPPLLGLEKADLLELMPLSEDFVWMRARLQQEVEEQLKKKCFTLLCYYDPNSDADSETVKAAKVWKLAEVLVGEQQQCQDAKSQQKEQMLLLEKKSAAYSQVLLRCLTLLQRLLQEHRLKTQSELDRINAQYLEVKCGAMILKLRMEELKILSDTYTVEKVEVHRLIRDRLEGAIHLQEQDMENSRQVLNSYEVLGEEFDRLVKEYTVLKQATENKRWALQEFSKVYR
# Chain of UniProt Q68E01 (Q68E01 whole entry, looked up): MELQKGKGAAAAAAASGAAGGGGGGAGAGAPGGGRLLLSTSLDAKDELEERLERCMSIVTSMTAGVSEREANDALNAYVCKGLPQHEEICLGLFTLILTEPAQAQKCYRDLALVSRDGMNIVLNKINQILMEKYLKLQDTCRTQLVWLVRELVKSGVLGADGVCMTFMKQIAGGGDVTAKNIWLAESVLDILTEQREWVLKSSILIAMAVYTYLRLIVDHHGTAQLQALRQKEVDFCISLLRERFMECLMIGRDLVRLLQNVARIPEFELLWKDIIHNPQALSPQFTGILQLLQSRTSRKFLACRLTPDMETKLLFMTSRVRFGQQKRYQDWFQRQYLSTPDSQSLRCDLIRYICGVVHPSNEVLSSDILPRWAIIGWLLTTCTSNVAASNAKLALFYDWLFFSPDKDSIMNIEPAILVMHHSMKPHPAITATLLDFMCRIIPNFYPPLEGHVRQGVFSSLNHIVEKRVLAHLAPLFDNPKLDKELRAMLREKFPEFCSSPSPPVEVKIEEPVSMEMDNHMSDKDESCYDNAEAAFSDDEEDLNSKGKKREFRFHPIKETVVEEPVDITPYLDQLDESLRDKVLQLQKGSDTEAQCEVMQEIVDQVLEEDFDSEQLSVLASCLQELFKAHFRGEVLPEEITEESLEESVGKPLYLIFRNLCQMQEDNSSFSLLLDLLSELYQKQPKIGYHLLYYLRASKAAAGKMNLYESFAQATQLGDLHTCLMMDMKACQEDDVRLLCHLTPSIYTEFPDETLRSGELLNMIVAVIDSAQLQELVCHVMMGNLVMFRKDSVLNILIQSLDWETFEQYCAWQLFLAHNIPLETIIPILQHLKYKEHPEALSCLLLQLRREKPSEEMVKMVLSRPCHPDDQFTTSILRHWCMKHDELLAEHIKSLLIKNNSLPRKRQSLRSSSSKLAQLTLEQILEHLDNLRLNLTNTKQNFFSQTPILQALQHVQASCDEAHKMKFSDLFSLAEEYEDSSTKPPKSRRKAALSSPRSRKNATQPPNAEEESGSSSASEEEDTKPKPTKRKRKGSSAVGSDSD
# Chain of UniProt P13598 (P13598 whole entry, looked up): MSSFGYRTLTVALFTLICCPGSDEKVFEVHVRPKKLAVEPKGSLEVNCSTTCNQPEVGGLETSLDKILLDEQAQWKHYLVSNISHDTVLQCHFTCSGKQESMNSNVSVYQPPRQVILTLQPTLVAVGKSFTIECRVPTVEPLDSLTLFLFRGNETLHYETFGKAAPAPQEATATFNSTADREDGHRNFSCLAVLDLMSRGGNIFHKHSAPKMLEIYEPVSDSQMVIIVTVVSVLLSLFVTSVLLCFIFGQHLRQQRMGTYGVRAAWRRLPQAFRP
# Chain of UniProt O15379 (O15379 whole entry, looked up): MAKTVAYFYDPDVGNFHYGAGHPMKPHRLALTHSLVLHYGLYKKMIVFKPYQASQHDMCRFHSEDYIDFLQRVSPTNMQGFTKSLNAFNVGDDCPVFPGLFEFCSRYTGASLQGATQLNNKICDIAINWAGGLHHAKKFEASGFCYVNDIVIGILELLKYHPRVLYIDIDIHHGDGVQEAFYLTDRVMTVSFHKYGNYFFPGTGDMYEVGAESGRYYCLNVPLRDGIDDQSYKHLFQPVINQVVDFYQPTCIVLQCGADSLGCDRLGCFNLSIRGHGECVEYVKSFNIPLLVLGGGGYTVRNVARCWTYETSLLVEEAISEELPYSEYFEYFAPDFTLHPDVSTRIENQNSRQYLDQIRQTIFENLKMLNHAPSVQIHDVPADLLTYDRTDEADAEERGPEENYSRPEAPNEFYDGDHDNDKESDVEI
Target,log2 fold change [1],log2 fold change [2],log2 fold change [3],log2 fold change [4],log2 fold change [5],log2 fold change [6],log2 fold change [7],log2 fold change [8],log2 fold change [9],log2 fold change [10],log2 fold change [11],log2 fold change [12],log2 fold change [13],log2 fold change [14],log2 fold change [15],log2 fold change [16],log2 fold change [17],log2 fold change [18],log2 fold change [19],log2 fold change [20]
HNRNPUL2 (UniProt Q1KMD3),-0.006,-0.002,0.02,-0.004,-0.035,-0.006,-0.014,-0.001,-0.022,-0.003,-0.019,-0.674 (active),-0.018,-0.02,0.021,-0.022,-0.03,0.011,0.032,0
HAUS4 (UniProt Q9H6D7),0.012,-0.029,-0.036,0.064,-0.003,0.015,-0.015,-0.025,-0.007,-0.016,0.04,-0.033,0.003,0.01,-0.004,0.006,-0.016,-0.008,0.057,-0.01
GNB1 (UniProt P62873),0.053,0.018,0.082,-0.019,-0.015,-0.022,0.023,-0.017,-0.031,0.012,0.018,-0.018,-0.036,0.057,0.003,-0.052,0.076,0.145,-0.076,-0.011
HDAC3 (UniProt O15379),0.061,-0.035,0.056,-0.008,-0.001,0.01,0.019,-0.017,0.029,0.028,-0.004,0,0.043,0.018,-0.029,-0.03,0,-0.003,-0.082,-0.007
ICAM2 (UniProt P13598),0.004,-0.022,0.023,-0.029,-0.01,-0.011,0.021,0.032,0.005,0.061,0.058,0.043,0.001,-0.019,-0.016,0.005,0.012,0.023,-0.028,-0.028
KEAP1 (UniProt Q14145),0.048,0.006,0.018,-0.005,0.014,0.015,-0.006,0.038,0.018,-0.006,0.014,0.001,0.017,-0.014,-0.015,-0.026,-0.049,0.012,0.019,-0.024
INTS3 (UniProt Q68E01),0.015,0.035,0.021,-0.002,-0.008,-0.043,-0.005,0.026,-0.083,0.016,0.044,0.024,0.019,-0.032,0.032,-0.035,0.004,0.009,0.025,-0.032
HSPA8 (UniProt P11142),-0.022,0.003,0.008,0.002,-0.028,-0.004,0.038,0.016,-0.009,-0.008,-0.02,-0.002,-0.015,-0.003,0.001,-0.022,0.005,-0.013,-0.002,0.009
